Source: PubChem BioAssay (several laboratories)
Compounds with a hit are over-represented: about 2.2% of the library has one in this group of screens.
Ba/F3 V617F tox – lowers viability of Ba/F3 cells expressing EpoR and JAK2V617F; ATP luminescence; inhibition, % at 5.6 µM; 220,000 compounds, 1.1% hits; AID 1446;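 active = inhibition above the campaign mean plus 3 SD over all tested compounds, cut at about 24% in these data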;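 note: cytokine-independent growth of Ba/F3 cells driven by EpoR plus mutant JAK2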
IEC-6 tox – kills IEC-6 intestinal cells in KLF5 counter-screen. IEC-6 cytotoxicity, luminescence viability. inhibition, % at 5 µM. 290,000 compounds, 0.78% hits. AID 1825; in the data active = inhibition above about 22%
BaF3 parental – reduces parental Ba/F3 cell viability, JAK2V617F counter-screen; CellTiter-Glo ATP luminescence; inhibition, % at 5.6 µM; 220,000 compounds, 1.1% hits; AID 1486;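 active = inhibition above a per-campaign cutoff, the mean inhibition of all tested compounds plus 3 SD, cut at about 27% in these data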
KLF5 inh – suppresses KLF5 promoter-driven expression; DLD-1 KLF5 promoter-luciferase reporter, luminescence; inhibition, % at 5 µM; 290,000 compounds, 0.23% hits;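 active = inhibition above a per-plate limit of that plate's mean compound inhibition plus 3 SD, cut at about 60% in these data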;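 note: higher means less KLF5 promoter-driven luciferase light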
aSyn 5UTR inh – MLPCN primary screen, SNCA 5' untranslated region | alpha-synuclein 5'UTR reporter, inhibitor activity | inhibition, % (tested at 7.5 µM) | 300,000 compounds, 0.82% hits; in the data active = inhibition above about 60%;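 note: H4 neuroglioblastoma cells stably carrying SNCA 5'UTR luciferase fusion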
APP 5UTR inh – APP translation inhibition | inhibition, % at 2 µM | SH-SY5Y APP 5'UTR-luciferase reporter, luminescence | 190,000 compounds, 0.82% hits;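 active = inhibition above a set limit, derived from the sample mean plus 3 SD, cut at about 45% in these data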
Of the large screens only hits and unclear results are named; the others gave an inactive call.

O=C(CCCN1C(=O)/C(=C/c2ccccc2Cl)SC1=S)NNC(=O)c1ccc(Cl)cc1Cl	aSyn 5UTR inh 71 (no result: APP 5UTR inh)
CC(=O)Nc1ccc(S(=O)(=O)NCC(=O)OCC(=O)NCc2ccco2)cc1	none (no result: Ba/F3 V617F tox, IEC-6 tox, BaF3 parental, KLF5 inh, APP 5UTR inh)
Cc1ccc(C#N)c(SCc2cc3c(cc2Cl)OCO3)n1	none
Cc1cc(=O)n2[nH]c(SCc3c(F)cccc3Cl)nc2n1	none (no result: Ba/F3 V617F tox, IEC-6 tox, BaF3 parental, KLF5 inh, APP 5UTR inh)
COc1ccccc1C(=O)COC(=O)CCNS(=O)(=O)c1ccc(C)c(C)c1	none (no result: Ba/F3 V617F tox, IEC-6 tox, BaF3 parental, KLF5 inh, APP 5UTR inh)
Cn1ccnc1/C(=N\NC(=O)c1ccccc1)c1cccc([N+](=O)[O-])c1	none
Cc1ccc(C)c(NC(=S)NC(NC(=O)Cc2cccc3ccccc23)C(Cl)(Cl)Cl)c1 (configuration not stated)	aSyn 5UTR inh 111.7
NC1=NC2(CCCC2)N=C(Nc2ccccc2)N1	none (no result: APP 5UTR inh)
O=C(COc1ccccc1-c1ccccc1)N/N=C/c1ccc2ccccc2c1	APP 5UTR inh 96
O=C(CSc1ccc(Cl)cc1)Nc1ccccc1N1CCN(C(=O)c2ccccc2)CC1	BaF3 parental 67.7
CCOc1ccc2nc(NC(=O)c3ccc(OCC4CCCO4)cc3)sc2c1 (configuration not stated)	Ba/F3 V617F tox 55.9, BaF3 parental 60.1
CCCCCCCCCCOC(=O)Cn1c(COc2ccccc2)[n+](C)c2ccccc21	none (no result: Ba/F3 V617F tox, BaF3 parental, APP 5UTR inh)
O=C(NC(Cc1ccccc1)C(=O)O)/C(=C/c1ccc(Cl)cc1)NC(=O)c1ccccc1 (configuration not stated)	BaF3 parental 37.4
Cc1ccc(NC(=O)c2ccc(OCC3CCCO3)cc2)nc1 (configuration not stated)	none (no result: Ba/F3 V617F tox, IEC-6 tox, BaF3 parental, KLF5 inh, APP 5UTR inh)
Cc1ccc(CNC(=O)Cc2ccc(-c3ccccc3)cc2)cc1	aSyn 5UTR inh 73
CC1CCCN(CCCNC(=O)c2nn(C)c3c2CS(=O)(=O)c2ccccc2-3)C1 (configuration not stated)	none (no result: Ba/F3 V617F tox, BaF3 parental, APP 5UTR inh)
CC(CCCC(C)(C)O)NC(=O)c1cc(COc2ccc3ncccc3c2)on1 (configuration not stated)	BaF3 parental 44
Cc1cc(=O)oc2c(C)c(OCC(=O)Nc3cccnc3)ccc12	none (no result: Ba/F3 V617F tox, BaF3 parental, APP 5UTR inh)
Clc1cccc(-c2nc(-c3ccccn3)no2)c1	aSyn 5UTR inh 93
COc1ccc2sc3c(=O)[nH]c4ccccc4c3c2c1	aSyn 5UTR inh 63.0
CN(C)c1ccc(C(=O)c2ccccc2)cc1	none
CC(NS(=O)(=O)c1cccc(S(=O)(=O)c2ccccc2)c1)C(=O)O (configuration not stated)	BaF3 parental 31
COc1ccc(N(Cc2cc3cc(OC)ccc3[nH]c2=O)S(=O)(=O)c2ccc(NC(C)=O)cc2)cc1	aSyn 5UTR inh 93 (no result: Ba/F3 V617F tox, BaF3 parental, APP 5UTR inh)
COc1ccc(C(=O)N/N=C/c2ccc(OC)c(COc3ccc(F)cc3)c2)cc1	none (no result: Ba/F3 V617F tox, BaF3 parental, APP 5UTR inh)
Cc1nn(-c2ccccc2)c(C)c1NC(=O)COC(=O)c1ccc(O)cc1O	none (no result: Ba/F3 V617F tox, BaF3 parental, APP 5UTR inh)
CCC1=Nc2cc(C(=O)NCc3ccco3)ccc2Sc2ccc(Cl)cc21	IEC-6 tox 22.4, BaF3 parental 73.2, APP 5UTR inh 94.9
Cc1ccc(CC(=O)NCc2ccc(F)cc2)cc1	Ba/F3 V617F tox 35, IEC-6 tox 50, BaF3 parental 58
C/C(=N\NC(=O)COc1ccccc1-c1ccccc1)c1ccccn1	aSyn 5UTR inh 114, APP 5UTR inh 62
COc1cc(NC(=O)c2ccccc2)c(OC)cc1NC(=O)Cc1ccc(F)cc1	none (no result: Ba/F3 V617F tox, BaF3 parental, APP 5UTR inh)
COC(=O)Cc1c(C(=O)OC)nnn1-c1cccc(C(F)(F)F)c1	none
C/C(=N\NC(=S)NCc1ccccc1)c1ccco1	BaF3 parental 67.2
CN1CCN(C2Cc3ccccc3Sc3cc(C(F)(F)F)ccc32)CC1 (configuration not stated)	none (no result: Ba/F3 V617F tox, IEC-6 tox, BaF3 parental, KLF5 inh, APP 5UTR inh)
COc1ccccc1CN1CC(C(=O)NCc2cc(C(C)C)no2)CCC1=O (configuration not stated)	none (no result: Ba/F3 V617F tox, BaF3 parental, APP 5UTR inh)
CCOC(=O)c1c(-c2ccc(F)cc2)csc1NC(=O)c1c(-c2ccccc2)noc1C	none
CCOC(=O)c1cc(-c2ccccc2)sc1NC(=O)COC(=O)c1cccc(S(N)(=O)=O)c1	aSyn 5UTR inh 72
CCC(=NCCc1c(C)[nH]c2ccc(C)cc12)C1=C(O)CC(c2ccccc2)CC1=O (configuration not stated)	aSyn 5UTR inh 104, APP 5UTR inh 95
CN(N=Nc1cccc([N+](=O)[O-])c1)c1cccc([N+](=O)[O-])c1	none
Cc1cccc(/C=C2\CCC(=C3SCCCS3)C2=O)c1	aSyn 5UTR inh 85.2
CCCS(=O)(=O)N1CCCC(c2nc(-c3ccc(OC)cc3)no2)C1 (configuration not stated)	none
COc1ccc(NCc2ccc([N+](=O)[O-])s2)cc1	APP 5UTR inh 49.0
CC(=O)c1cc2c(cc1NC(=O)c1cc(C)nn1-c1ccccc1)OCO2	APP 5UTR inh 59
